Compound activity (PubChem)
FLuc modulator: qHTS profiling assay for firefly luciferase inhibitor/activator using purifed enzyme and Km concentrations of substrates (counterscreen for miR-21 project). Luciferin 4-monooxygenase (Photinus pyralis), P08659. purified FLuc, Km substrates, luminescence inhibition. Potency, µM (top dose mostly 57.5 µM), for the others: at the top dose activity change, negative = inhibition, most hits filed as inhibitors. actives 6.9% (n = 360,000). AID 588342, 2011;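 further: plate controls were vehicle for no effect and reference inhibitor for full effect; nearly all actives have a fitted effect of over 55% in size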
Target sequence (P08659 whole entry, looked up): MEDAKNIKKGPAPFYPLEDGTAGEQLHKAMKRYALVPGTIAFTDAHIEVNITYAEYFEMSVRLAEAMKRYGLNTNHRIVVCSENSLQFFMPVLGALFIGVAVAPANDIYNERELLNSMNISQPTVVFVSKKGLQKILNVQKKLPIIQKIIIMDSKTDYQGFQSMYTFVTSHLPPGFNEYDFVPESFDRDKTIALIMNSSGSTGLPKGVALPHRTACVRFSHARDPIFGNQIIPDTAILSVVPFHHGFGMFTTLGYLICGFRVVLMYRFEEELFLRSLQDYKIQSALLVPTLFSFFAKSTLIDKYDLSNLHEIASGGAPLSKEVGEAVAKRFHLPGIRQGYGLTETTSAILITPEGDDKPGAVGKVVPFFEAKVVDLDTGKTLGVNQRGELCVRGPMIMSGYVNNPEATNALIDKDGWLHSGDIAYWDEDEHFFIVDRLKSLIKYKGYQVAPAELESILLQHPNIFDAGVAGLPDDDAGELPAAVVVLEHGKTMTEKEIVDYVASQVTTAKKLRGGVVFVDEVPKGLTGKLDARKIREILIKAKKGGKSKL
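Biochemical qHTS of compounds, final roughly 60 µM downward over six points, against 10 nM purified firefly luciferase using Km concentrations of substrates (10 uM D-luciferin, 10 uM ATP) in Tris acetate pH 7.5 buffer; luminescence output.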
SMN2 splice up: qHTS Assay for Enhancers of SMN2 Splice Variant Expression | HEK293 SMN2-luciferase splicing reporter, luminescence, 30-36 h | Potency, µM (series often up to 46.1 µM), for inactives: at the top dose activity change, positive = activation, hits mostly activators | actives 2.8% (n = 210,000); further: % of control where 0% means no effect; nearly all actives have a fitted effect of over 55% in size
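HEK293 cells carry an SMN2 […]–luciferase reporter in which exon 7 inclusion puts luciferase in frame. Cells were plated 10-12 h before compound addition, then incubated 30-36 h at 37C. ONE-Glo luminescence was read; sodium butyrate at 4.5 mM final served as control.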
ELG1 genotox: qHTS screen for small molecules that induce genotoxicity in human embryonic kidney (HEK293T) cells expressing luciferase-tagged ELG1 | HEK293T ELG1-luciferase reporter, luminescence, 16 h | Potency, µM (series often up to 46 µM), inactives show at the highest dose activity change, positive = activation, usual class: activators | actives 1.3% (n = 330,000); further: % of control where 0% means no effect; nearly all actives have a fitted effect of over 60% in size
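Cells (2,000/well) expressing the ELG1-luciferase fusion are dosed by pin tool and kept 16 hr at 37 °C, 5% CO2. Signal comes from ONE-Glo luciferase reagent after 30 min at room temperature.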
NPC1 prom act: qHTS Assay for NPC1 Promoter Activators; Huh7 NPC1 promoter luciferase reporter, 24 h; AID 485313, 2010; Potency, µM (top dose mostly 9.22 µM), without a hit: at the top dose activation, usual class: activators; actives 2.4% (n = 320,000); further: % of control where 0% means no effect; nearly all actives have a fitted effect of over 60% in size
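Cells: Huh7 expressing luciferase under the NPC1 promoter, 1500/well. Seeded 2 h, compound added, incubated 24 h at 37 °C. Luciferase reagent, 10 min ambient, then luminescence.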
Rab9 promoter act: qHTS Assay for Rab9 Promoter Activators | Huh7 Rab9 promoter-luciferase reporter, luminescence, 24 h | Potency, µM (titrated, usually from 9.22 µM), without a hit: at the top dose activation, negative = inhibition, most hits filed as activators | actives 2.8% (n = 320,000) | AID 485297, 2010; further: % of control where 0% means no effect; nearly all actives have a fitted effect of over 60% in size
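Luciferase signal after 10 min detection reagent at ambient indicates Rab9 promoter upregulation; stably transfected Huh7 cells were treated 24 h with compound in DMSO at 37 °C, 5% CO2.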
ELG1 DNA repair: qHTS screen for small molecules that inhibit ELG1-dependent DNA repair in human embryonic kidney (HEK293T) cells expressing luciferase-tagged ELG1 | HEK293T ELG1-luciferase reporter, luminescence, 16 h; DNA damage induced by 5-fluorouridine | Potency, µM (doses to about 46.1 µM), for the others: top-dose activity change, negative = inhibition, most hits filed as inhibitors | actives 2.3% (n = 330,000) | AID 504467, 2011; further: on the % scale 0 is the no-effect control and ±100 the full control effect; nearly all actives have a fitted effect of over 55% in size
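Reporter activity after DNA damage by 5-fluorouridine is monitored. Compound-treated cells incubate 16 hr at 37 °C, then ONE-Glo is added for 30 min before luminescence reading.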
* = called active by the depositor; ? = inconclusive; . = not tested or not shown; [ ] = dose if it differs, or a comment. Compounds with a hit are over-represented: about 9.2% of the library has one in this group of screens. The call rests on the fitted dose curve; in most records, active means well fitted curve in the direction sought with a large enough effect; inconclusive means small, poorly fitted or top-dose-only effect, or another doubt; inactive means no such curve, though single readings can be large; an effect the other way counts as inactive or inconclusive. Potency means the concentration at half of the fitted maximal effect.

SMILES	FLuc modulator	SMN2 splice up	ELG1 genotox	NPC1 prom act	Rab9 promoter act	ELG1 DNA repair
COc1ccc(C(=O)NC(=S)Nc2ccc3[nH]c(=O)[nH]c3c2)c(OC)c1	1%	.	4%	16%	0%	?
COc1ccc2c(c1)[nH]c1c(=O)n(Cc3ccco3)cnc12	-14%	?	18µM*	?	?	?
S=C(NCC1CCCO1)N1CCN(c2nc(-c3ccc(Cl)cc3)cs2)CC1 (stereo not given)	?	-62%	-10%	-13%	-18%	12µM*
COc1cccc(C(=O)Nc2ccncc2)c1OC	-9%	.	-2%	-4%	-6%	-10%
O=C(COC(=O)CC1CCCC1)Nc1cc2c(cc1Cl)C(=O)c1ccccc1C2=O	13µM*	?	15µM*	3.5µM*	6.3µM*	?
C/C(=N\Nc1nc2ccccc2s1)c1cccs1	0.67µM*	.	?	?	3.5µM*	?
O=C(O)Cn1c(=O)cnc2ccccc21	0%	-7%	0%	-6%	-5%	9%
Cc1noc(C)c1COC(=O)c1ccc2ccccc2n1	-9%	-4%	2%	-3%	5%	1%
COc1ccc(C(=O)Nn2c(SCC(=O)NCc3ccccc3)nc3ccccc3c2=O)cc1	2.7µM*	?	0.082µM*	0.4µM*	0.13µM*	?
CCN(CC)CCNC(=O)c1ccc2c(c1NCCO)C(=O)c1ccccc1C2=O	?	.	-4%	-3%	-11%	13µM*
O=C(COC(=O)c1cc(=O)[nH]c2ccccc12)c1ccccc1	2.7µM*	5%	-8%	0%	0%	-6%
Cc1ccc(-n2ncc(C(=O)NCCN3CCc4ccccc4C3)c2C2CCNCC2)cc1C	-2%	.	.	.	.	.
Cc1cc(C)cc(NC(=O)COC(=O)c2cccc(S(=O)(=O)N3CCCCC3)c2)c1	1%	.	2%	-5%	0%	2%
O=C1SC(c2ccccc2)=C/C1=C\N1CCCCC1	19µM*	-8%	10%	18%	20%	?
CCCc1cc(NCc2ccccn2)n2c(nc3ccccc32)c1C#N	11µM*	-19%	-10%	-1%	-10%	?
Cc1ccc(C(=O)COC(=O)C2C3C=CC(C3)C2C(=O)OCC(=O)c2ccc(C)c(C)c2)cc1C (stereo not given)	-8%	-16%	-9%	1%	4%	13µM*
CCC(C)(C)n1nnnc1CN1CCN(C(c2ccccc2)c2ccccc2)CC1	-2%	-30%	-13%	-4%	-1%	21µM*
CN1CCC(Oc2ccc(Sc3ccccc3)cc2)CC1	12µM*	6%	?	18%	21%	?
CN(CCCC(=O)Nc1ccc(Br)cc1F)S(=O)(=O)c1ccccc1	1%	.	-7%	1%	0%	?
Cc1ccc(Cl)cc1Nc1nn2c(=O)c3ccc(C(=O)Nc4ccc(F)cc4)cc3nc2s1	-3%	.	.	.	.	.
CCCN(CCC)Cc1c(C(=O)N/N=C/C(C)=C\c2ccco2)nnn1-c1nonc1N	-3%	.	-5%	-7%	2%	21µM*
CC1Cc2cc(/C=C3/SC(=S)NC3=O)ccc2O1 (stereo not given)	2.7µM*	.	11%	?	4µM*	?
Cc1ccc(C)c(OCCCCn2cnc3ccccc3c2=O)c1	-12%	.	-5%	-1%	-3%	?
CC(C)CNS(=O)(=O)c1ccc(CCC(=O)N2CCN(Cc3ccc4c(c3)OCO4)CC2)cc1	-2%	-62%	-7%	-5%	-13%	9.2µM*
COc1ccc(S(=O)(=O)N2CCC(C(=O)NC3CCCCC3C)CC2)cc1 (stereo not given)	1%	.	-6%	2%	-4%	-1%
SMILES	FLuc modulator	SMN2 splice up	ELG1 genotox	NPC1 prom act	Rab9 promoter act	ELG1 DNA repair
COc1ccc(NC(=O)CCc2c(C)nn(-c3ccc(N4CCCCC4)nn3)c2C)cc1Cl	2.1µM*	.	.	.	.	.
S=C(NC1CCCCC1)N(CCc1nc2ccccc2[nH]1)C1CCCC1	5%	-61%	-5%	-4%	-6%	23µM*
COc1ccc(CN(CCC(c2ccccc2)C2CCOC(C)(C)C2)C(C)=O)cc1 (stereo not given)	2%	-2%	-8%	-2%	-5%	16µM*
C(=N\Nc1cc(N2CCCCC2)ncn1)/c1ccco1	4.8µM*	.	?	?	?	?
CCOc1ccccc1NC(=O)COC(=O)CC(C)(C)CC1=NS(=O)(=O)c2ccccc2N1	-2%	.	-8%	-8%	-6%	-17%
CCOc1ccccc1N(CC)C(=O)c1cc2c(=O)[nH]c3ccc(C)cc3c2s1	1%	1%	.	.	.	.
CCOc1ccccc1OCC(=O)Nc1nc2ccccc2[nH]1	15µM*	11%	-3%	-1%	12%	-5%
COc1cc(NC(=O)c2ccc(Cl)cc2)c2ncccc2c1	?	.	1%	6%	-5%	0%
O=C(COc1ccccc1Cl)NC(=O)NC1CCCCC1	?	.	5%	8%	-3%	?
Cc1ccc(NC(=O)C2C3CCCCC32)cc1[N+](=O)[O-] (stereo not given)	12µM*	.	?	?	?	?
CCOc1ccc(C=Nc2cccc3ncccc23)cc1	21µM*	-2%	0%	-1%	2%	17%
COc1cccc(N=Nc2ccc3cccnc3c2O)c1	8.5µM*	.	16µM*	20%	11%	2.3µM*
Cc1cc(Nc2ccc(Cl)cc2)nc(N)n1	19µM*	16%	?	?	?	?
COc1ccccc1/C=C/C=N/NC(=O)c1ccncc1	?	9%	1%	0%	0%	4%
O=C(NC(=O)c1ccccc1O)c1ccc2c(c1)CCO2	1.2µM*	.	?	1.4µM*	?	?
CCc1ccc(CNC(=O)c2ccc(NC(=O)C3=CSCCO3)cc2)cc1	-11%	.	12%	2%	-3%	15%
Cc1ccc(C(=O)Nc2nc3nc(C)cc(=O)n3[nH]2)cc1	-13%	1%	.	.	.	.
CCC(=O)N1c2ccccc2CC1C(=O)NCCCN1CCN(c2ccc(F)cc2)CC1 (stereo not given)	0%	.	.	.	.	.
N#Cc1ccc(CN2CCN(C(=O)c3cc(C4CC4)nn3-c3ccccc3)CC2)cc1	3%	.	2%	-2%	-11%	?
